{"source": "PubChem BioAssay AID1508637", "about": "(National Center for Advancing Translational Sciences (NCATS), 2021)", "note": "Results filed as inconclusive are left out. Active and inactive are the calls of the source. The call rests on the fitted dose curve; in most records, active means well fitted inhibition curve with a large enough effect; inconclusive means small, poorly fitted or top-dose-only effect; inactive means flat fitted curve, though single readings scatter. Non-standard residues stand in square brackets, D forms with d. Residues, ends and D or L forms follow the SMILES beside them. *: point of attachment. Cbz = O=C(OCc1ccccc1)*; Nva = CCC[CH](N)C(=O)O", "data": [{"assay": "qHTS for characterization and localization of zebrafish homologs of the human ABCB1 multidrug transporter: empty vector transfected cells", "details": "empty vector transfected control cells, CellTiter-Glo luminescence viability, 72 h; series mostly up to 46.1 µM", "excerpt": "The zebrafish has emerged as a potential model to study the blood-brain barrier (BBB) given its similarities with mammalian systems. However, little information has been available with regard to homologous ATP-binding cassette transporters expressed at the zebrafish BBB. Two transporters that are highly expressed at the human BBB are P-glycoprotein (P-gp, encoded by the ABCB1 gene) and ABCG2 (encoded by the ABCG2 gene). In this study, we focus on characterization of P-gp homologs in the zebrafish, which has two genes that are homologous to human ABCB1 - abcb4 and abcb5. We generated stably-transfected cell lines to determine their substrate specificities. […] Zebrafish abcb4 also colocalized with claudin 5 expression in brain endothelial cells.\nA high-throughput screen was performed as previously described on empty vector transfected cells, P-gp-overexpressing MDR-19 cells and cells transfected with full-length zebrafish abcb4 (ZF Abcb4) or abcb5 (ZF Abcb5). Briefly, cells were plated into 1536-well plates at a density of 500 cells/well in 5 uL media. P-gp substrate compounds (approximately 90) selected from our previous study were then added at varying concentrations using a 1536-head pin tool (Kalypsis, San Diego, CA) and plates were incubated at 37C in 5% CO2 for 72 h. CellTiter-Glo reagent (Promega) was dispensed into the wells, incubated for 5 min and luminescence was read on a ViewLux instrument (Perkin-Elmer).\nCytotoxic compounds were defined as those that yielded a curve class of -1.1, -1.2, -2.1, -2.2, -2.3, or -2.4, a maximum response of >50% and an AC50 of < 10 uM. All compounds from screening analysis were tested in Vector (empty vector control), MDR-19 (P-gp overexpressing), zebrafish abcb4 (ZF Abcb4) and abcb5 (ZF Abcb5) expression cell lines.\n1. Tobie D Lee, Olivia W Lee, Kyle R Brimacombe, Lu Chen, Rajarshi Guha, Sabrina Lusvarghi, Bethilehem G Tebase, Carleen Klumpp-Thomas, Robert W Robey, Suresh V Ambudkar, Min Shen, Michael M Gottesman, Matthew D Hall. A High-Throughput Screen of a Library of Therapeutics Identifies Cytotoxic Substrates of P-glycoprotein. Mol Pharmacol. 2019, Nov;96(5):629-640.", "values": [{"smiles": "COc1cc(C(=O)NC2CCN(C)CC2)ccc1Nc1ncc2c(n1)N(C1CCCC1)CC(F)(F)C(=O)N2C", "Potency": "41.8 nM (active)"}, {"smiles": "Cc1ccc(-c2ncn(-c3ccc(Nc4nccc(-c5cccc(N6CCOCC6)c5)n4)cc3)n2)cn1", "Potency": "3320 nM (active)"}, {"smiles": "CN(C)C1CCN(C(=O)c2ccc(NC(=O)Nc3nc(N4CCOCC4)nc(N4CCOCC4)n3)cc2)CC1", "Potency": "469 nM (active)"}, {"smiles": "CC(C)C[C@H](NC(=O)[C@H](CCc1ccccc1)NC(=O)CN1CCOCC1)C(=O)N[C@@H](Cc1ccccc1)C(=O)N[C@@H](CC(C)C)C(=O)[C@@]1(C)CO1", "Potency": "46.9 nM (active)"}, {"smiles": "CC[C@@H]1C(=O)N(C)c2cnc(Nc3ccc(C(=O)NC4CCN(C)CC4)cc3OC)nc2N1C1CCCC1", "Potency": "46.9 nM (active)"}, {"smiles": "CCCCc1nc2cc(C=CC(=O)NO)ccc2n1CCN(CC)CC", "Potency": "3320 nM (active)"}, {"smiles": "CN(C)C1CCN(C(=O)c2ccc(NC(=O)Nc3ccc(-c4nc(N5CCOCC5)nc(N5CCOCC5)n4)cc3)cc2)CC1", "Potency": "469 nM (active)"}, {"smiles": "CCN(CC)Cc1ccc(C(=O)N(CCc2ccccc2OC)[C@@H]2CCNC2)cc1", "Potency": "inactive"}, {"smiles": "CC(=O)O[C@@H]1C[C@H](O)[C@@]23CO[C@@H](O)C1(C)[C@@H]2C[C@@H](O)[C@]1(C)[C@@H]3C(=O)[C@H](OC(C)=O)[C@@]2(C)[C@H](c3ccoc3)C[C@H]3O[C@]321", "Potency": "93.5 nM (active)"}, {"smiles": "C[C@@]12O[C@@H](C[C@]1(O)CO)n1c3ccccc3c3c4c(c5c6ccccc6n2c5c31)CNC4=O", "Potency": "2640 nM (active)"}, {"smiles": "CC1(C)CC[C@]2(C(=O)OC3OC(CO)C(O)C(O)C3O)CC[C@]3(C)C(=CCC4[C@@]5(C)CC[C@H](OC6OC(C(=O)O)C(O)C(O)C6O)C(CO)(CO)C5CC[C@]43C)[C@@H]2C1", "note": "(stereo not given in full)", "Potency": "2230 nM (active)"}, {"smiles": "CCn1nnc2c(N3CCOCC3)nc(-c3ccc(NC(=O)Nc4ccc(C(=O)N5CCN(C)CC5)cc4)cc3)nc21", "Potency": "332 nM (active)"}, {"smiles": "CCS(=O)(=O)c1cccc(-c2cc(C(=O)NC3CCN(C)CC3)c(C)c3[nH]c4ncc(C)cc4c23)c1", "Potency": "2350 nM (active)"}, {"smiles": "Cc1cc(Nc2cc(NC(=O)c3c(Cl)cccc3Cl)ccn2)nc(N)n1", "Potency": "4180 nM (active)"}, {"smiles": "CCCC(C=O)NC(=O)C(CC(C)C)NC(=O)C(CC(C)C)NC(=O)OCc1ccccc1", "note": "(stereo not drawn) (Cbz-Leu-Leu-[Nva]-aldehyde; configuration not given here)", "Potency": "1480 nM (active)"}, {"smiles": "COc1cc2ncn(-c3cc(OCc4ccccc4C(F)(F)F)c(C(N)=O)s3)c2cc1OC", "Potency": "1910 nM (active)"}, {"smiles": "C[C@@H]1O[C@@H](O[C@H]2[C@H](O)[C@@H](O)[C@H](O[C@H]3[C@H](O[C@H]4CC[C@@]5(C)C(=CC[C@@H]6C5CC[C@]5(C)[C@@H]7[C@H](C[C@@H]65)O[C@]5(CC[C@@](C)(CO[C@@H]6O[C@H](CO)[C@@H](O)[C@H](O)[C@H]6O)O5)[C@H]7C)C4)O[C@H](CO)[C@@H](O)[C@@H]3O)O[C@@H]2CO)[C@H](O)[C@H](O)[C@H]1O", "note": "(stereo not given in full)", "Potency": "353 nM (active)"}, {"smiles": "CCC1=CC2CN(C1)Cc1c([nH]c3ccccc13)[C@@](C(=O)OC)(c1cc3c(cc1OC)N(C)[C@H]1[C@@](O)(C(=O)OC)[C@H](OC(C)=O)[C@]4(CC)C=CCN5CC[C@]31[C@@H]54)C2", "note": "(stereo not given in full)", "Potency": "105 nM (active)"}, {"smiles": "C=CCn1c(=O)c2cnc(Nc3ccc(N4CCN(C)CC4)cc3)nc2n1-c1cccc(C(C)(C)O)n1", "Potency": "1180 nM (active)"}, {"smiles": "CC(C)(C)c1cnc(CSc2cnc(NC(=O)C3CCNCC3)s2)o1", "Potency": "1080 nM (active)"}, {"smiles": "N=C(N)c1ccc(OCCCCCOc2ccc(C(=N)N)cc2)cc1", "Potency": "2640 nM (active)"}, {"smiles": "CCC(C)C(=O)OC1CC(O)C23C4OCC5(C(O)CC2C1(C)C(O)O4)C3C(=O)C(O)C1(C)C(O)(c2ccoc2)CC2OC251", "note": "(stereo not given)", "Potency": "1100 nM (active)"}, {"smiles": "Cc1[nH]c2ccccc2c1CCNCc1ccc(/C=C/C(=O)NO)cc1", "Potency": "235 nM (active)"}, {"smiles": "CN(c1ncccc1CNc1nc(Nc2ccc3c(c2)CC(=O)N3)ncc1C(F)(F)F)S(C)(=O)=O", "Potency": "4180 nM (active)"}, {"smiles": "CN(C)c1ccc(C(=C2C=CC(=[N+](C)C)C=C2)c2ccc(N(C)C)cc2)cc1", "Potency": "590 nM (active)"}, {"smiles": "CN(C)CCN(C)C(=O)c1ccc(NC(=O)Nc2ccc(-c3nc(N4CCOCC4)c4ccn(CC(F)(F)F)c4n3)cc2)cc1", "Potency": "264 nM (active)"}, {"smiles": "CC(C)C[C@H](NC(=O)[C@@H](NC(=O)c1cccc(-c2ccccc2)n1)[C@@H](C)O)B(O)O", "Potency": "74.3 nM (active)"}, {"smiles": "Cc1ccc(C(=O)N(CCCN)C(c2nc3cc(Cl)ccc3c(=O)n2Cc2ccccc2)C(C)C)cc1", "note": "(stereo not given)", "Potency": "1180 nM (active)"}, {"smiles": "CC[C@@H]1C(=O)N(C)c2cnc(Nc3ccc(C(=O)NC4CCC(N5CCN(CC6CC6)CC5)CC4)cc3OC)nc2N1C(C)C", "note": "(stereo not given in full)", "Potency": "52.6 nM (active)"}, {"smiles": "CCc1c(O)cc(O)c(C(=O)c2ccc(OCCN3CCOCC3)c(OC)c2)c1CC(=O)N(CCOC)CCOC", "Potency": "743 nM (active)"}, {"smiles": "C/C=C1/NC(=O)C2CSSCCC=CC(CC(=O)NC(C(C)C)C(=O)N2)OC(=O)C(C(C)C)NC1=O", "note": "(stereo not given)", "Potency": "52.6 nM (active)"}, {"smiles": "CC[C@@]1([C@@H]2O[C@@H]([C@H]3O[C@@](O)(CO)[C@H](C)C[C@@H]3C)C[C@@H]2C)CC[C@H]([C@]2(C)CC[C@]3(C[C@H](O)[C@@H](C)[C@@H]([C@@H](C)[C@@H](OC)[C@H](C)C(=O)O)O3)O2)O1", "Potency": "148 nM (active)"}, {"smiles": "Oc1ccc(-c2ccc(-c3cc(Nc4cccc(CNC5CC5)c4)n[nH]3)cc2)c(O)c1", "Potency": "2960 nM (active)"}, {"smiles": "COC[C@H](NC(=O)c1cnc(C)s1)C(=O)N[C@@H](COC)C(=O)N[C@@H](Cc1ccccc1)C(=O)[C@@]1(C)CO1", "Potency": "166 nM (active)"}, {"smiles": "CN(C)C/C=C/C(=O)Nc1cccc(C(=O)Nc2ccc(Nc3nccc(-c4cccnc4)n3)cc2)c1", "Potency": "18700 nM (active)"}, {"smiles": "Cn1cc(-c2[nH]c3cc(NC(=O)[C@H](N)C4CCCCC4)cc4c3c2C=NNC4=O)cn1", "Potency": "418 nM (active)"}, {"smiles": "C[C@@H](Oc1cc(-n2cnc3ccc(CN4CCN(C)CC4)cc32)sc1C(N)=O)c1ccccc1C(F)(F)F", "Potency": "37.2 nM (active)"}, {"smiles": "COc1cc2c(NC3CCN(C(C)C)CC3)nc(N3CCCN(C)CC3)nc2cc1OCCCN1CCCC1", "Potency": "16600 nM (active)"}, {"smiles": "NC(=O)Nc1cc(-c2cccc(F)c2)sc1C(=O)N[C@H]1CCCNC1", "Potency": "590 nM (active)"}, {"smiles": "C#Cc1cccc(Nc2ncnc3cc(OC)c(OCCCCCCC(=O)NO)cc23)c1", "Potency": "2960 nM (active)"}]}]}
